Test results reported in PubChem BioAssay (NCATS).
Values joined by “and” are separate entries in the source; they are usually repeats but may differ in a detail not shown here. Identical values can stand only once. Inconclusive results are not listed. Active and inactive are the calls of the source. Unless noted, calls come from the whole dose curve; as a rule, active = well fitted curve in the direction sought with a large enough effect; inconclusive = small, poorly fitted or top-dose-only effect, or another doubt; inactive = no such curve, though single readings can be large; an effect the other way counts as inactive or inconclusive.

Columns and labels:
[1] = Cell Viability - NIH 3T3 (AID 541); conditions: NIH 3T3 cell viability, qHTS; activity change, negative = cytotoxicity: at 92.2 µM (top of the series);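 note: cells exposed to compound for 40 hours; nearly all actives have a fitted effect of over 25% in size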; note: potency is the fitted concentration of half-maximal effect;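 for activity change, negative = cytotoxicity: plate controls were DMSO alone for no effect and tamoxifen positive control for full effect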
How it was run: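 AC50 values reflect concentration-dependent loss of intracellular ATP in NIH 3T3 cells after 40 hr treatment in complete culture medium, quantified by luciferase-based luminescence.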

[2] = Cell Viability - LYMP2-004 (AID 966); note: nearly all actives have a fitted effect of over 65% in size; note: potency is the fitted concentration of half-maximal effect;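 for activity change, negative = cytotoxicity: plate controls were DMSO only for no effect and tetraoctylammonium bromide control for full effect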
How it was run: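 Acute toxicity is scored as a concentration-dependent drop in intracellular ATP, quantified by luciferase luminescence, in human lymphoblastoid cells exposed to compound for 24 hr. AC50 derives from Hill-equation modelling.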

[3] = Cell Viability - LYMP2-017 (AID 972);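 note: cells exposed to compound for 24 hours at 37 °C; nearly all actives have a fitted effect of over 55% in size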; note: potency is the fitted concentration of half-maximal effect
How it was run: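 Steps: plate 2500 lymphoblastoid cells per well; incubate 5 hr at 37 C; add compound across a concentration series and incubate 24 hr at 37 C; add CellTiter-Glo and read luminescence after 30 min at room temperature; fit Hill curves for AC50.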

[4] = target: Estrogen receptor (Homo sapiens) (UniProt P03372); assay: qHTS assay for small molecule agonists of estrogen receptor alpha signaling (AID 588514; calls by dose curve;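 note: 0% = vehicle only and 100% = reference agonist; nearly all actives have a fitted effect of over 70% in size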)
How it was run: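 Reporter-gene assay. […] controls beta-lactamase in HEK 293 GripTite cells; after 18 hrs with compound, CCF4 substrate is added for 2 hrs and fluorescence is read.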

[5] = target: Glucocorticoid receptor (Homo sapiens) (UniProt P04150); assay: qHTS assay for small molecule agonists of glucocorticoid receptor signaling (AID 588532; active = well fitted curve in the direction sought with a large enough effect in the signal ratio, with a control signal flat; the % refers to the signal ratio;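 note: 100% = dexamethasone at 0.1 µM and 0% = DMSO only wells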); conditions: HeLa MMTV-bla, beta-lactamase ratio, agonist, 18 h; stronger effect = higher value; percent of dexamethasone control, DMSO zero
How it was run: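 Stimulation of a glucocorticoid response element-driven beta-lactamase gene was measured in HeLa cells. Responses were scaled between DMSO basal and 0.1 uM dexamethasone, then fitted for half-maximal stimulation.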

[6] = target: Glucocorticoid receptor (Homo sapiens) (UniProt P04150); assay: qHTS assay for small molecule antagonists of glucocorticoid receptor signaling (AID 588533; active = well fitted inhibition curve with a large enough effect in the signal ratio, with a control signal flat, not every such curve was filed as active; the % refers to the signal ratio;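 note: cells stimulated with 2 nM dexamethasone as agonist; % is set by controls: 0 for no effect and ±100 for the full control effect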)
How it was run: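 Antagonist-mode qHTS: compound titrations added to GRE-bla HeLa cells, then dexamethasone 2 nM final; 18 h, 37 C. CCF4 FRET fluorescence normalized to dexamethasone and DMSO; IC50 from Hill fit.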

[7] = target: Peroxisome proliferator-activated receptor delta (Homo sapiens) (UniProt Q03181); assay: qHTS assay for small molecule agonists of peroxisome proliferator-activated receptor delta signaling (AID 588534; calls by dose curve;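 note: 0% = DMSO basal wells and 100% = positive control agonist at 10 µM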)
How it was run: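 Reporter cells were plated and held 5 hrs at 37 C before compounds were added. After 18 hrs at 37 C, CCF4 dye was loaded for 2 hrs at RT and fluorescence measured.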

[8] = qHTS assay for small molecule antagonists of peroxisome proliferator-activated receptor delta signaling (AID 588535; active = well fitted inhibition curve with a large enough effect in the signal ratio, with a control signal flat, not every such curve was filed as active; the % refers to the signal ratio;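 for max response: cells co-treated with a PPAR-delta agonist as stimulator during compound exposure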); conditions: HEK293T PPARd-UAS-bla, beta-lactamase FRET ratio, 18 h; 460 nm channel
How it was run: (§1)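 GeneBLAzer PPAR-delta-UAS-bla HEK293T cells in medium with 2% charcoal/dextran FBS were preincubated 5 hrs at 37 C, then given compounds, incubated 18 hrs at 37 C, and read by CCF4 beta-lactamase fluorescence; IC50 from Hill fits.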

[9] = target: Peroxisome proliferator-activated receptor delta (Homo sapiens) (UniProt Q03181); assay: as above
How it was run: as §1

[10] = target: Peroxisome proliferator-activated receptor gamma (Homo sapiens) (UniProt P37231); assay: qHTS assay for small molecule agonists of peroxisome proliferator-activated receptor gamma signaling (AID 588536; active = well fitted curve in the direction sought with a large enough effect in the signal ratio, with a control signal flat, not every such curve was filed as active; the % refers to the signal ratio;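 note: 0% = DMSO basal wells and 100% = rosiglitazone at 2 µM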)
How it was run: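 GeneBLAzer PPAR-gamma-UAS-bla HEK293 cells in 1% charcoal/dextran-treated FBS medium were treated 16 h at 37 C with compounds. Beta-lactamase activity was read by CCF4 ratio (460/530 nm). Response was normalized to 2 uM rosiglitazone (100%) and DMSO, then Hill-fitted for EC50 and efficacy.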

[11] = target: Vitamin D3 receptor (Homo sapiens) (UniProt P11473); assay: qHTS assay for small molecule agonists of vitamin D receptor signaling (AID 588543; calls by dose curve;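 note: 0% = DMSO basal and 100% = reference agonist control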)
How it was run: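 Reporter cells (HEK293T, VDR-UAS-bla) were seeded in medium with 2% charcoal-stripped serum and incubated 5 h, then compounds in concentration series were added for 16 h at 37 °C. Stimulation was scaled between DMSO basal and 50 nM 1α,25-dihydroxyvitamin D3.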

[12] = qHTS assay for small molecule agonists of the antioxidant response element (ARE) signaling pathway measured by Nrf2-dependant transcriptional activity (AID 720636; active = well fitted curve in the direction sought with a large enough effect in the repeat runs; an effect the other way counts as inactive or inconclusive;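 note: HepG2 cells with an ARE-driven luciferase reporter; % of control where 0% means no effect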)
How it was run: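 HepG2 ARE-luc reporter line, 1% dialyzed FBS; 6 hr attachment at 37 C, compound pinned in, 16 hr at 37 C/5% CO2; ONE-Glo, 30 min RT, luminescence read.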

[13] = target: Vitamin D3 receptor (Homo sapiens) (UniProt P11473); assay: qHTS assay for small molecule antagonists of vitamin D receptor signaling (AID 588541; calls by dose curve;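 note: receptor activated by calcitriol during compound treatment; % is set by controls: 0 for no effect and ±100 for the full control effect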)
How it was run: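 VDR-UAS-bla HEK293T cells (2000/well, 2% charcoal-stripped FBS) were treated with titrated compounds plus 1-alpha,25-dihydroxyvitamin D3 (50 nM or 3 nM final) for 16 h at 37 C. CCF4 beta-lactamase fluorescence was read; Hill fits gave IC50.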

[14] = qHTS assay for small molecule activators of the nuclear factor-kappa B (NF-kB) signaling pathway (AID 651749; active = well fitted activation curve with a large enough effect in the signal ratio; the % refers to the signal ratio; note: % of control where 0% means no effect); conditions: NF-kB-bla ME-180 cells, beta-lactamase FRET ratio, 16 h; stronger effect = higher value
How it was run: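 ME-180 cells stably carrying a beta-lactamase reporter under an NF-kB response element were exposed to compound or DMSO vehicle for 16 hr at 37C, 5% CO2. Pathway activation was read by FRET, since reporter expression disrupts FRET.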

[15] = qHTS assay for small molecule agonists of the antioxidant response element (ARE) signaling pathway (AID 651741; active = well fitted activation curve with a large enough effect in the signal ratio; the % refers to the signal ratio; note: potency is the fitted concentration of half-maximal effect; for activation: % of control where 0% means no effect)
How it was run: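 ARE-bla HepG2 cells (beta-lactamase reporter under ARE control) were plated at 2,000 cells/well, preincubated 5 h at 37 C/5% CO2, then treated with DMSO-dissolved compounds for 16 h at 37 C; LiveBLAzer B/G FRET substrate added, fluorescence read after 2 h at room temperature.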

[16] = qHTS assay for small molecule antagonists of the retinoid-related orphan receptor gamma (ROR-gamma) signaling pathway - cell viability counter screen (AID 720652; active = well fitted curve in the direction sought with a large enough effect in the repeat runs; an effect the other way counts as inactive or inconclusive;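 note: CHO reporter cells with doxycycline-induced ROR-gamma expression; compound exposure lasted 16 hr before ATP read; % is set by controls: 0 for no effect and ±100 for the full control effect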)
How it was run: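 Cytotoxicity is quantified via intracellular ATP (CellTiter-Glo luminescence) in doxycycline-induced CHO ROR response element-luciferase reporter cells treated with compound for 16 hr at 37 C, 5% CO2.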

[17] = Cellular Toxicity (caspase-3) Mesangial (AID 660);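 note: combined caspase 3 and 7 activity read by Caspase-Glo luminescence; cells exposed to compound for 16 h before the caspase read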
How it was run: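 Concentration-response qHTS: compound-induced rise in caspase 3/7 luminescence in human mesangial cells after 16 h, normalized to DMSO and 100 uM tamoxifen controls.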

[18] = target: Estrogen receptor (Homo sapiens) (UniProt P03372); assay: qHTS assay for small molecule antagonists of estrogen receptor alpha signaling (AID 588513; active = well fitted curve in the direction sought with a large enough effect in the signal ratio, with a control signal flat, not every such curve was filed as active; the % refers to the signal ratio; note: % is set by controls: 0 for no effect and ±100 for the full control effect)
How it was run: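 Fluorescence from CCF4 substrate after 2 h at room temperature gave reporter activity; cells had been exposed to compound and 0.5nM 17-beta-estradiol for 18 h at 37 C. Hill-equation fitting yielded IC50 and maximal response.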

[19] = target: Peroxisome proliferator-activated receptor gamma (Homo sapiens) (UniProt P37231); assay: qHTS assay for small molecule antagonists of peroxisome proliferator-activated receptor gamma signaling (AID 588537; active = well fitted inhibition curve with a large enough effect in the signal ratio, with a control signal flat, not every such curve was filed as active; the % refers to the signal ratio;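 note: reporter cells co-stimulated with 50 nM rosiglitazone agonist during compound treatment; % of control where 0% means no effect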)
How it was run: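 PPAR-gamma-UAS-bla HEK293 cells (3000/well, 1% charcoal/dextran-stripped FBS) were preincubated 6-6.5 h at 37 C, given titrated compounds, then stimulated with 50 nM rosiglitazone for 16 h. Beta-lactamase activity was read with CCF4 dye; IC50 came from Hill fits.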

[20] = target: Thyroid hormone receptor beta (Homo sapiens) (UniProt P10828); assay: qHTS assay for small molecule antagonists of thyroid hormone receptor beta signaling (AID 588547; active = well fitted inhibition curve with a large enough effect in the signal ratio, with a control signal flat, not every such curve was filed as active; the % refers to the signal ratio); conditions: TR-UAS-bla HEK293, beta-lactamase ratio, antagonist mode, 18 h
How it was run: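 TR-UAS-bla GripTite HEK293 cells in 2% charcoal/dextran FBS medium were preincubated 4 h at 37 C, given compound (0.59 nM to 92 uM) plus 0.4 nM T3 (final) for 18 h, then CCF4 for 2 h at RT; Hill fit gave IC50.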

Peroxisome proliferator-activated receptor gamma (Homo sapiens), sequence (P37231 whole entry, looked up): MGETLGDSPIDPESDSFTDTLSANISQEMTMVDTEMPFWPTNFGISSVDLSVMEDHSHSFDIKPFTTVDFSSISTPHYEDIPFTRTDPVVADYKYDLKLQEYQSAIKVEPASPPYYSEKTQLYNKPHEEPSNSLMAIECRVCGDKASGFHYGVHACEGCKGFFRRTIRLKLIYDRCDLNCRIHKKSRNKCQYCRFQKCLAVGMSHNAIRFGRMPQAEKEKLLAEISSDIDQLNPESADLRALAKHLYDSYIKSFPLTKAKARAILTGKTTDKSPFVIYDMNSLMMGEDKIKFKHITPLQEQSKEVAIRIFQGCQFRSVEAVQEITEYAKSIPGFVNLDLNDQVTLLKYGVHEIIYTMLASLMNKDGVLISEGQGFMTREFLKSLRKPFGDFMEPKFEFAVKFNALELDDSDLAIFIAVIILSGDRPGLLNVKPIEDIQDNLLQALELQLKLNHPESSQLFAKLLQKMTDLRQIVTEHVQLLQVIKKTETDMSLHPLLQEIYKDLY
Estrogen receptor (Homo sapiens), sequence (P03372 whole entry, looked up): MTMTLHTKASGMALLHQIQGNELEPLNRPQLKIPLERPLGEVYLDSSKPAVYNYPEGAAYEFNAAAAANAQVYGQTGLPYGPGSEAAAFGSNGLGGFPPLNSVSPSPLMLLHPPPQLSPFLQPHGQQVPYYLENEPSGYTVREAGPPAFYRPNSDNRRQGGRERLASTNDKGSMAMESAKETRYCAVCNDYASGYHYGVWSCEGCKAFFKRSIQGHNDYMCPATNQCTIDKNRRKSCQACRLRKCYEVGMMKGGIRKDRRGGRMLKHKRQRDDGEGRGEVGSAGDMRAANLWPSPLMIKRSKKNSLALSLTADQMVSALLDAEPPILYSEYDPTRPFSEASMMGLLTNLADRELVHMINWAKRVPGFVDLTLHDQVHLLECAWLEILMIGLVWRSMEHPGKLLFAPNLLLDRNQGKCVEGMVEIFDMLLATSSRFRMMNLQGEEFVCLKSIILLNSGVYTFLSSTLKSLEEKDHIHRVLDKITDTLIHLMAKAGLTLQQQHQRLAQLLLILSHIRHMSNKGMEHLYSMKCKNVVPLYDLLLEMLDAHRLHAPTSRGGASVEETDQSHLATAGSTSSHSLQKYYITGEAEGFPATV
Peroxisome proliferator-activated receptor delta (Homo sapiens), sequence (Q03181 whole entry, looked up): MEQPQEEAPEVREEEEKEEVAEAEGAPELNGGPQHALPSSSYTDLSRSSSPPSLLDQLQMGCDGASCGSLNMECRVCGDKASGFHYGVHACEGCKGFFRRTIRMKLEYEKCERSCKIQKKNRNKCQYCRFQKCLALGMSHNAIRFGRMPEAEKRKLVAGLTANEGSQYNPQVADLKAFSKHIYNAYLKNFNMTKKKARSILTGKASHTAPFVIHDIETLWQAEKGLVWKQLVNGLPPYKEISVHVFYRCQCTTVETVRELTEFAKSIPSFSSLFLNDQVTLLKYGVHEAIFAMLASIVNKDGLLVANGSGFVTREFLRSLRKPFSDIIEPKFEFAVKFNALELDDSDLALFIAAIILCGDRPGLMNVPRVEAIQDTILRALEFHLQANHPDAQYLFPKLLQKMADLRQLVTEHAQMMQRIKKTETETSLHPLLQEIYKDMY
Glucocorticoid receptor (Homo sapiens), sequence (P04150 whole entry, looked up): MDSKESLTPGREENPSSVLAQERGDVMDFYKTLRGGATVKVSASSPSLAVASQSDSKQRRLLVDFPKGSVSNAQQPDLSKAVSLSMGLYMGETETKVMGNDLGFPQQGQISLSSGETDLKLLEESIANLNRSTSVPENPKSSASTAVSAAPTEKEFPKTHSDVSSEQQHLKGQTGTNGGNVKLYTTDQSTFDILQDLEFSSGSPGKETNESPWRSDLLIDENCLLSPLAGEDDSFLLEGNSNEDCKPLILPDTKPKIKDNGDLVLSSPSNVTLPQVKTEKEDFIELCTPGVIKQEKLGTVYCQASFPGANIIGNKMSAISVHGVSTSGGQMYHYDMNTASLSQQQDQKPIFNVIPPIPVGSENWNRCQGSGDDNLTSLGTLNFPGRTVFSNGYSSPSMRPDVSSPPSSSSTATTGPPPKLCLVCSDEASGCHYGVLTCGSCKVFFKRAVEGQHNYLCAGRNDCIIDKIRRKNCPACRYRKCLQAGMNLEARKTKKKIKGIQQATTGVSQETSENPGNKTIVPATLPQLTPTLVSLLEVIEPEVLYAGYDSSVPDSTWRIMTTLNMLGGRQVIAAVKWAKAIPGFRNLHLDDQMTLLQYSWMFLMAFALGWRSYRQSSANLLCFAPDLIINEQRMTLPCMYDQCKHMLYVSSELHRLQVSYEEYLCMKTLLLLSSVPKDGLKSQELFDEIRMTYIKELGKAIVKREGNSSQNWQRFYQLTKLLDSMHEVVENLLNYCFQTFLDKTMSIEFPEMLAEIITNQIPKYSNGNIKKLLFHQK
Thyroid hormone receptor beta (Homo sapiens), sequence (P10828 whole entry, looked up): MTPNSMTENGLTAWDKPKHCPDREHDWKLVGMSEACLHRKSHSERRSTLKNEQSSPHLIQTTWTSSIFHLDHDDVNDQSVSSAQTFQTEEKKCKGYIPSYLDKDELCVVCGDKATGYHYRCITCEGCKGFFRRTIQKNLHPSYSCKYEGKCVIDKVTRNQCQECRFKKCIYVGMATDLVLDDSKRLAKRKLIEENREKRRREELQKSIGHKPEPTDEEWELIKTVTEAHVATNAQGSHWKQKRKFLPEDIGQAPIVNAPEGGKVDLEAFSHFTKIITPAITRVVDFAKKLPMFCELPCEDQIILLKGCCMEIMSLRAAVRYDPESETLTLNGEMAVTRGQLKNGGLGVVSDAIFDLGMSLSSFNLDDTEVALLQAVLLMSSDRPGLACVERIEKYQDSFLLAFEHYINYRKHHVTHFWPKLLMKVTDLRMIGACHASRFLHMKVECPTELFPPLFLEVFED
Vitamin D3 receptor (Homo sapiens), sequence (P11473 whole entry, looked up): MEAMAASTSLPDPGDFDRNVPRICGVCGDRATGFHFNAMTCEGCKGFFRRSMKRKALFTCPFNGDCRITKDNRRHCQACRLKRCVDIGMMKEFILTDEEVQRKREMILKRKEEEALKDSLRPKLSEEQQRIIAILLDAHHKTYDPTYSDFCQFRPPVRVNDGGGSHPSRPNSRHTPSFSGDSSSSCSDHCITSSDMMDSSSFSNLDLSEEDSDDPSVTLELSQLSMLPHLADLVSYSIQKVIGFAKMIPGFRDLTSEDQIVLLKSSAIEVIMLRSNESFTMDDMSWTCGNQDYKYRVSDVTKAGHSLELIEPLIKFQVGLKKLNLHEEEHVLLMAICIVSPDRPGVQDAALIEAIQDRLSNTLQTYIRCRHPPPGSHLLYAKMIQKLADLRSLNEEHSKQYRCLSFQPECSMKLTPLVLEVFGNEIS

CC(C)CON=O
inactive: Potency [1] | Potency [2] | Potency [3] | Potency [4] | activation [5] 2.25% | outcome [6] | outcome [7] | outcome [9] | outcome [10] | outcome [11] | Potency [12]
-5.59%: max response [8]

CCCCOC(=O)c1ccccc1N
-36.1%: max response [8]
inactive: Potency [2] | Potency [3] | activation [5] -1.38% | outcome [6] | outcome [7] | outcome [9] | outcome [13] | activation [14] -0.998% | Potency [12]

O=Cc1ccc2c(c1)OCO2
-1.49%: max response [8]
inactive: Potency [2] | Potency [3] | activation [5] 1.67% | outcome [6] | outcome [7] | outcome [9] | outcome [10] | outcome [11] | Potency [15] | activation [14] -0.011% | Potency [12] | Potency [16]

ClC(Br)Br
2.53%: max response [8]
inactive: outcome [17] | Potency [2] | Potency [3] | Potency [18] | Potency [4] | outcome [6] | outcome [7] | outcome [9] | outcome [10] | Potency [19] | activation [14] 1.19% | Potency [12] | Potency [16]

CCNCC
inactive: outcome [17] | Potency [2] | Potency [3] | activation [5] 0.672% | outcome [6] | outcome [7] | outcome [9] | outcome [10] | Potency [19] | outcome [13] | outcome [11] | activity change % (negative = inhibition) [20] 15.3% | Potency [15] | Potency [16]
21.4%: max response [8]

ClCCOCOCCCl
inactive: outcome [17] | Potency [2] | Potency [3] | activation [5] -0.285% | outcome [6] | outcome [10] | Potency [19] | outcome [13] | outcome [11] | activity change % (negative = inhibition) [20] 10.8% | Potency [12] | Potency [16]

Cc1cnc[nH]1
inactive: outcome [17] | Potency [2] | activation [5] -8.66% | outcome [6] | outcome [7] | outcome [10] | outcome [13] | activity change % (negative = inhibition) [20] 8% | Potency [15] | activation [14] -0.55% | Potency [12] | Potency [16]

OC[P+](CO)(CO)CO
-16.4%: max response [8]
inactive: outcome [17] | Potency [18] | Potency [4] | activation [5] -0.662% and -6.97% | outcome [6] | outcome [7] | outcome [9] | outcome [10] | Potency [19] | outcome [11] | activity change % (negative = inhibition) [20] -18.1% and -15.5% | Potency [12] | Potency [16]
active: Potency [1] 0.501 µM | Potency [2] 20 µM | Potency [3] 12.6 µM | Potency [15] 37.6 µM and 30.6 µM

O=NN1CCCCC1
-27.9%: max response [8]
inactive: Potency [1] | outcome [17] | Potency [2] | Potency [3] | activation [5] 0.249% | outcome [6] | outcome [7] | outcome [9] | outcome [10] | outcome [13] | outcome [11] | activity change % (negative = inhibition) [20] 8.23% | activation [14] -0.849% | Potency [12] | Potency [16]
